From ChEMBL document CHEMBL1157539, “Thousands of chemical starting points for antimalarial lead identification” (Nature, 2010) come the findings set out here.

For orientation: Inhibition means the drop in the measured response relative to a control, in per cent. Low values mean a weak effect, high ones a strong effect.

Format in all cases: functional
Experiment [1] concerns Plasmodium falciparum. Put plainly: GSK_TCMDC: Inhibition of Plasmodium falciparum 3D7 in whole red blood cells, using parasite LDH activity as an index of growth. Test compounds present at 2uM.
Experiment [2] relates to Plasmodium falciparum. Put plainly: GSK_TCMDC: Inhibition of Plasmodium falciparum Dd2 in whole red blood cells, using parasite LDH activity as an index of growth. Test compounds present at 2uM.
The next experiment concerns HepG2. The experiment is described as follows: GSK_TCMDC: Percent inhibition of human HepG2 cell line. Test compounds present at 10uM.

Turning to `CC1CCN(C(=O)[C@H](Cc2c[nH]c3ccccc23)NS(=O)(=O)c2ccc(Cl)cc2)CC1`, the Inhibition in the experiment on Plasmodium falciparum [1] turned out to be 100%; in the experiment with Plasmodium falciparum [2], 99%; in the experiment with HepG2, 0%.

For `COc1ccc2[nH]c(C)cc(=NN=Cc3ccc(F)cc3)c2c1`, the Inhibition is listed as 100% in the experiment with Plasmodium falciparum [1], 99% with Plasmodium falciparum [2] and 5% in the experiment with HepG2.

For `Cc1cc(CNCCCCCCCNCc2cccc([N+](=O)[O-])c2)ccc1O`, the Inhibition with Plasmodium falciparum [1] was 100%; in the experiment with Plasmodium falciparum [2], 0%; with HepG2 it was 6%.

Regarding `COC(=O)c1cccc(CNCc2ccc(-c3ccc(-c4nc5cc(F)ccc5[nH]4)cc3)cc2)c1.O=C(O)C(F)(F)F`, the Inhibition with Plasmodium falciparum [1] was 100%; in the experiment with Plasmodium falciparum [2], 95%; with HepG2, 8%.

As to `O=C(CC1CCCC1)Nc1ccc2c(c1)CCC2`, the Inhibition in the experiment on Plasmodium falciparum [1] was determined as 93%; in the experiment with Plasmodium falciparum [2], 0%; with HepG2 it was 0%.

`Cc1ccc(Nc2nc(N/N=C/c3cccc(O)c3)nc(Nc3ccc([N+](=O)[O-])cc3)n2)cc1C`: the results for the Inhibition in the experiment on Plasmodium falciparum [1], in the experiment with Plasmodium falciparum [2] and in the experiment with HepG2 were 100%, 69% and 0%, respectively.

On to `Nc1nc2c(ncn2OC[C@H](CO)OCP(=O)(O)O)c(=O)[nH]1`, for which the figures for the Inhibition in the experiment on Plasmodium falciparum [1], in the experiment with Plasmodium falciparum [2] and in the experiment on HepG2 were 94%, 61% and 5%, respectively.

As for `N#Cc1cccc(C(=O)Nc2ccc(-c3cccc(CN4CCC(O)CC4)c3)cc2)c1.O=C(O)C(F)(F)F`, the Inhibition in the experiment with Plasmodium falciparum [1] came out at 100%; with Plasmodium falciparum [2], 68%; in the experiment on HepG2 it was 33%.

Take `COc1cc2nc(N(C)CC3COc4ccccc4O3)nc(N)c2cc1OC.Cl` (stereo not drawn): the Inhibition in the experiment on Plasmodium falciparum [1] was 94%; in the experiment on Plasmodium falciparum [2], 26%; in the experiment with HepG2, 11%.

As for `CCOC(=O)C(=CNc1ccc(Cc2cnc(N)nc2N)cc1CC)C(=O)OCC`, the figures for the Inhibition in the experiment on Plasmodium falciparum [1], with Plasmodium falciparum [2] and with HepG2 were 87%, 7% and 47%, respectively.

Consider `O=C(O)C(F)(F)F.c1cc(CNC2CCN(CC3CCCCC3)CC2)cc(-n2ccnc2)c1`, for which the Inhibition in the experiment on Plasmodium falciparum [1] is 100%; in the experiment with Plasmodium falciparum [2] it was 97%; in the experiment with HepG2, 3%.
